The results in this text go back to PMC7862700, “An all-to-all approach to the identification of sequence-specific readers for epigenetic DNA modifications on cytosine”.

What all share (test): DAPPL (digital affinity profiling via proximity ligation, sequencing); 10 mM Tris-HCl pH 7.5, 50 mM NaCl, 1 mM DTT, 4% glycerol, room temperature, 30 min; GST-TFs on glutathione beads, 16-mer random dsDNA library, 0.1% formaldehyde crosslink after washing; high values mean tight binding
For assay [1], the target named is T1, FLI1 (Homo sapiens, UniProt Q01543 1-452).
T1 sequence: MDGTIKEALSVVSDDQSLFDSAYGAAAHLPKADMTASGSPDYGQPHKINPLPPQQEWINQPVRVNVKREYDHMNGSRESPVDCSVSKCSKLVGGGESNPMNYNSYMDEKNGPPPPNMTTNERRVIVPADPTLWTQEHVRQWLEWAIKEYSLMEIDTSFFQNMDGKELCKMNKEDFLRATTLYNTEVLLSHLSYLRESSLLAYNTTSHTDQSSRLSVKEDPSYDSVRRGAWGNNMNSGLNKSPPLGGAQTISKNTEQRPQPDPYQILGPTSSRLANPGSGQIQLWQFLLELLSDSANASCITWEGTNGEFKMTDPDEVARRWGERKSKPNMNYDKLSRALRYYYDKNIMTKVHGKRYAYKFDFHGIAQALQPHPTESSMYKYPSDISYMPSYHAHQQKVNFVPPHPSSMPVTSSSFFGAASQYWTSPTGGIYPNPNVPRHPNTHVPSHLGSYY
Conditions: protein: recombinant; tags: N-terminal GST; dsDNA, one strand shown. Summed up: (§1)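 Binding signal is each hexamer's read frequency for a factor divided by its frequency in the tag-only sample. The factors were GST-fused human transcription factors from yeast, captured on glutathione beads, DNA-barcoded and pooled with that sample. Pools were incubated with 200 nmole of a random double-stranded 16-mer DNA library in Tris/NaCl/DTT/glycerol buffer at room temperature for 30 min, then washed, crosslinked with 0.1% formaldehyde, proximity-ligated with BsaI/T4 ligase (1 h, 37 °C), PCR-amplified and sequenced on an Illumina NextSeq500.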

For assay [2], the target named is T2, ELK1 (Homo sapiens, UniProt P19419 1-428).
T2 sequence: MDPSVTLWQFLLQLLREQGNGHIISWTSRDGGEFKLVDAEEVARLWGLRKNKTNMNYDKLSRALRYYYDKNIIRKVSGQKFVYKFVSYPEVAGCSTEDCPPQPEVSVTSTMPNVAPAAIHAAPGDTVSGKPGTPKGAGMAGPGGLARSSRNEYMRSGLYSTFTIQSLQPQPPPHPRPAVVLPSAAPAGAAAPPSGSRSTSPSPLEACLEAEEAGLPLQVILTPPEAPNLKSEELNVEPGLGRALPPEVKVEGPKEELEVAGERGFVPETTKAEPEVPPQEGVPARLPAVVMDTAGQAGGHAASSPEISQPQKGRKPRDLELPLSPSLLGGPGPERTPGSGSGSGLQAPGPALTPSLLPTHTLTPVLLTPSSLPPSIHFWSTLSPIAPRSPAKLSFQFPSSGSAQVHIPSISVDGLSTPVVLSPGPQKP
Conditions: protein: recombinant; tags: N-terminal GST; dsDNA, one strand shown. An outline of the steps: as §1

Assay [3] addresses T3, GABPA (Homo sapiens, UniProt Q06546 1-454).
T3 sequence: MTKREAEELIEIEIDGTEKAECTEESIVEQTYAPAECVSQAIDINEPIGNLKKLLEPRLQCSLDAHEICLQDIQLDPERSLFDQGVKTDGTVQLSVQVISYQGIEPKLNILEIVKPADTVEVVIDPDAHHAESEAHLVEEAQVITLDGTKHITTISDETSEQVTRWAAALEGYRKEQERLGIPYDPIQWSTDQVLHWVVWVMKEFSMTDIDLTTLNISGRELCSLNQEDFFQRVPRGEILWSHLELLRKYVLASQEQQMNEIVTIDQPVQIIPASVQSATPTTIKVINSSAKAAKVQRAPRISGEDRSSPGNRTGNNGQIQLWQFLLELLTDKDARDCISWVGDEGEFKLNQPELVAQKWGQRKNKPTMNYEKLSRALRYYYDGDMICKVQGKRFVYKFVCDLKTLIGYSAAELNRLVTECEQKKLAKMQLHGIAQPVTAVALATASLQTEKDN
Conditions: protein: recombinant; tags: N-terminal GST; dsDNA, one strand shown. An outline of the steps: as §1

The target in assay [4] is T4, ERG (Homo sapiens, UniProt P11308 1-479).
T4 sequence: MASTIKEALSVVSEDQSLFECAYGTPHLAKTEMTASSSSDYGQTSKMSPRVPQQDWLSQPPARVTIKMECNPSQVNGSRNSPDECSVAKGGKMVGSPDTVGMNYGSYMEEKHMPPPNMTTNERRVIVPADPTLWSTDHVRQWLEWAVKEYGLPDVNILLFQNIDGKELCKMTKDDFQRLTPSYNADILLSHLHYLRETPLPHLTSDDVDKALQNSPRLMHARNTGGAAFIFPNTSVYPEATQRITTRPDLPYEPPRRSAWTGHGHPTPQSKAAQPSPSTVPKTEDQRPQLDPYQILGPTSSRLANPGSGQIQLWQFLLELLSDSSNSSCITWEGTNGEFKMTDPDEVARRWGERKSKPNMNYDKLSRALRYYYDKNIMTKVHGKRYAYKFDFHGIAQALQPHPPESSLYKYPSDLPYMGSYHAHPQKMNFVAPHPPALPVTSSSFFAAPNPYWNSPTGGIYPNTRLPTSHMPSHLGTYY
Conditions: protein: recombinant; tags: N-terminal GST; dsDNA, one strand shown. An outline of the steps: as §1

The target of assay [5] is ELF1 (Homo sapiens, UniProt P32519 1-619). Conditions: protein: recombinant; tags: N-terminal GST; dsDNA, one strand shown. Summed up:
as §1

Assay [6] has as its target T5, EHF (Homo sapiens, UniProt Q9NZC4 1-300).
T5 sequence: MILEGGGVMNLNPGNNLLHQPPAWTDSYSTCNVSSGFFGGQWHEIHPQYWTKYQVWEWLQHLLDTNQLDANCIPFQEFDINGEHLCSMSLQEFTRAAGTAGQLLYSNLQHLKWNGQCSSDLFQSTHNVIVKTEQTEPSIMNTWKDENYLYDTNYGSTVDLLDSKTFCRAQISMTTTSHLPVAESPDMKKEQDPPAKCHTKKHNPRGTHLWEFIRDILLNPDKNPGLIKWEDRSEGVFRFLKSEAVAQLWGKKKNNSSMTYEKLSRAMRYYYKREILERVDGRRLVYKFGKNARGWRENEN
Conditions: protein: recombinant; tags: N-terminal GST; dsDNA, one strand shown. Summed up:
as §1

Assay [7] has as its target SPI1 (Homo sapiens, UniProt P17947 1-270). As to conditions: protein: recombinant; tags: N-terminal GST; dsDNA, one strand shown. An outline of the steps: as §1
For assay [8], the target named is SPIB (Homo sapiens, UniProt Q01892 1-262). As to conditions: protein: recombinant; tags: N-terminal GST; dsDNA, one strand shown. Summed up: as §1
Sequence of SPIB (Q01892 whole entry): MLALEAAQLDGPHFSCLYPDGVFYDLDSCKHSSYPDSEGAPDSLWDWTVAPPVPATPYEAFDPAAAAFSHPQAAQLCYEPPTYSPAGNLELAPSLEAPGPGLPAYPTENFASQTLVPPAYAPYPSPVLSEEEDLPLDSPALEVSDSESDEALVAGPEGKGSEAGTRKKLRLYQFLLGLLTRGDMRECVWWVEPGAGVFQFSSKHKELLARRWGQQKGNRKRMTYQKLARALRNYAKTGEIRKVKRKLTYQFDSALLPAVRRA
For assay [9], the target named is T6, ELK3 (Homo sapiens, UniProt P41970 1-407).
T6 sequence: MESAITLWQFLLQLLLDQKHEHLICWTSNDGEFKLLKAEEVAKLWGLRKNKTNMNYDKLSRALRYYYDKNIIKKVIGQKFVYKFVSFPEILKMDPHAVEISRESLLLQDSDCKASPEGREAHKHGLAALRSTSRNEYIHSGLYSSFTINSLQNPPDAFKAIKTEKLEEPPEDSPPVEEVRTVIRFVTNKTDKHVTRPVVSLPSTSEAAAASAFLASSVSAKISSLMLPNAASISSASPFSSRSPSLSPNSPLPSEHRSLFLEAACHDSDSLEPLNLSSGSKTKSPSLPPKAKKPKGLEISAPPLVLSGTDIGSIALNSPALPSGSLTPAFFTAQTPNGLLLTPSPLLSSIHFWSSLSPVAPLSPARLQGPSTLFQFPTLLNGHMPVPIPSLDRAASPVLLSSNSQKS
As to conditions: protein: recombinant; tags: N-terminal GST; dsDNA, one strand shown. An outline of the steps: as §1

In assay [10] the target is T7, FEV (Homo sapiens, UniProt Q99581 1-238).
T7 sequence: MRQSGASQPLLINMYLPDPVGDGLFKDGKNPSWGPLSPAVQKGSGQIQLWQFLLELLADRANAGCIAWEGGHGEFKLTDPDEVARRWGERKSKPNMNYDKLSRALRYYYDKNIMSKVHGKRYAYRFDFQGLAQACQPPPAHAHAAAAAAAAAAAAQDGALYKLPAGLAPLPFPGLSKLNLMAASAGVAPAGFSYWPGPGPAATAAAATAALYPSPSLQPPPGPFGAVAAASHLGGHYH
As to conditions: protein: recombinant; tags: N-terminal GST; dsDNA, one strand shown. An outline of the steps: as §1

Assay [11] has as its target ETV5 (Homo sapiens, UniProt P41161 1-510). As to conditions: protein: recombinant; tags: N-terminal GST; dsDNA, one strand shown. Summed up: as §1
Assay [12] has as its target HSF1 (Homo sapiens, UniProt Q00613 1-529). Conditions: protein: recombinant; tags: N-terminal GST; chain copies: 3; dsDNA, one strand shown. Summed up: as §1
Assay [13] deals with T8, SPIC (Homo sapiens, UniProt Q8N5J4 1-248).
T8 sequence: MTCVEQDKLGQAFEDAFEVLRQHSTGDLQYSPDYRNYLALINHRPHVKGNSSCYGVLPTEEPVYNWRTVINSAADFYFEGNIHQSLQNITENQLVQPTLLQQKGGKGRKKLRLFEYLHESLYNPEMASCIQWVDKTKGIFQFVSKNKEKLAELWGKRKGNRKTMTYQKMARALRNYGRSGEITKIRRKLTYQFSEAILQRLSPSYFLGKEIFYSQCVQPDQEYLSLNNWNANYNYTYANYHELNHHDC
Conditions: protein: recombinant; tags: N-terminal GST; dsDNA, one strand shown. Summed up:
as §1

In assay [14] the target is ELF4 (Homo sapiens, UniProt Q99607 1-663). As to conditions: protein: recombinant; tags: N-terminal GST; dsDNA, one strand shown. Summed up:
as §1

In assay [15] the target is T9, ELK4 (Homo sapiens, UniProt P28324-2 1-405).
T9 sequence: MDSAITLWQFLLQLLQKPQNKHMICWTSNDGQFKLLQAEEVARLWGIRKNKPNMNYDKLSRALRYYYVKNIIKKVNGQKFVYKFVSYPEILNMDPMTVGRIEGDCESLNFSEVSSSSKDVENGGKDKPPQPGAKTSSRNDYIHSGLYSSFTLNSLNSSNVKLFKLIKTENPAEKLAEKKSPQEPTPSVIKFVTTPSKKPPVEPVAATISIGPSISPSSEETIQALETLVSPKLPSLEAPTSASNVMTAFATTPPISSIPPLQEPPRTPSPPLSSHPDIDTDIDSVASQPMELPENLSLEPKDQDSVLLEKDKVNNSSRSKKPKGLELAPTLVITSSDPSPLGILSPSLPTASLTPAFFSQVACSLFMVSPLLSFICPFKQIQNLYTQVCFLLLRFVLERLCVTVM
Conditions: protein: recombinant; tags: N-terminal GST; dsDNA, one strand shown. Summed up: as §1

The target in assay [16] is T10, ETV2 (Homo sapiens, UniProt O00321 1-342).
T10 sequence: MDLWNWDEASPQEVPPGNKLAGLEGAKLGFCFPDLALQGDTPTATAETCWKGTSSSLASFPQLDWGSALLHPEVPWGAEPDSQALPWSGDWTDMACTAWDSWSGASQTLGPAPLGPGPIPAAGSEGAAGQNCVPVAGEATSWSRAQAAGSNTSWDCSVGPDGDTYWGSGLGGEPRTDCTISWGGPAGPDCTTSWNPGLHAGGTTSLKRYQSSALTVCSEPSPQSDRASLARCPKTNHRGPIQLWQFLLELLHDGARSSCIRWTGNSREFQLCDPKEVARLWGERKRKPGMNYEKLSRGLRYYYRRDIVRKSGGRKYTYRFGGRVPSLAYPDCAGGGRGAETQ
As to conditions: protein: recombinant; tags: N-terminal GST; dsDNA, one strand shown. Summed up:
as §1

In assay [17] the target is T11, ELF3 (Homo sapiens, UniProt P78545 1-371).
T11 sequence: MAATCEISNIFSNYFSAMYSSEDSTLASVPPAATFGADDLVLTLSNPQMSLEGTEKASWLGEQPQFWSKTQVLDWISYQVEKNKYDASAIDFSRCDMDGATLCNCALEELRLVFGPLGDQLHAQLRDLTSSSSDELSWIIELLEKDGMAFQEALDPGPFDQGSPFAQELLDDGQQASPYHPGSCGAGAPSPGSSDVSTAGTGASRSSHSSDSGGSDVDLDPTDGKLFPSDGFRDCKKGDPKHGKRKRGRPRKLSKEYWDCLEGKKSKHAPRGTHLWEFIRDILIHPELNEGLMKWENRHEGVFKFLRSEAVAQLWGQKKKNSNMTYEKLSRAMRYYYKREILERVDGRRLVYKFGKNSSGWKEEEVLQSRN
Conditions: protein: recombinant; tags: N-terminal GST; dsDNA, one strand shown. An outline of the steps: as §1

Assay [18] addresses CRX (Homo sapiens, UniProt O43186 1-299). As to conditions: protein: recombinant; tags: N-terminal GST; dsDNA, one strand shown. Summed up: as §1
Assay [19] deals with ETV1 (Homo sapiens, UniProt P50549 1-477). As to conditions: protein: recombinant; tags: N-terminal GST; dsDNA, one strand shown. Summed up:
as §1

Sequence of ELF4 (Q99607 whole entry): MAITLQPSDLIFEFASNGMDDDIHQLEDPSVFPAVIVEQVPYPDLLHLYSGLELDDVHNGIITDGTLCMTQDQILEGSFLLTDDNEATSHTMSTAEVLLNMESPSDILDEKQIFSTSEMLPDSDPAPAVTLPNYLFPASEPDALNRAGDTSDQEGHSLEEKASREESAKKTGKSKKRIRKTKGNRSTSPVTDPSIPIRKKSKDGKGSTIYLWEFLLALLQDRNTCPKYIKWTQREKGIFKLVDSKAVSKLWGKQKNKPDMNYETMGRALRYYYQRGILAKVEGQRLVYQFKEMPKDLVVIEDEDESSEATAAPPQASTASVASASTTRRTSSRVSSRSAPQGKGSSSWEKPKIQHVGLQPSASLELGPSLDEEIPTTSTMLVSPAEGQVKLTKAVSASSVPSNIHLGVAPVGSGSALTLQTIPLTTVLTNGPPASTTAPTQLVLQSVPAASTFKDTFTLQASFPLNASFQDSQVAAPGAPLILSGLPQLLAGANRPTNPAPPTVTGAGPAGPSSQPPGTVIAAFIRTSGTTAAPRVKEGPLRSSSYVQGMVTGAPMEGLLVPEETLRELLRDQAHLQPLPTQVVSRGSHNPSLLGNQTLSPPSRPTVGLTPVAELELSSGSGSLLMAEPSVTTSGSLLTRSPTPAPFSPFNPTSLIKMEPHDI
Sequence of ETV5 (P41161 whole entry): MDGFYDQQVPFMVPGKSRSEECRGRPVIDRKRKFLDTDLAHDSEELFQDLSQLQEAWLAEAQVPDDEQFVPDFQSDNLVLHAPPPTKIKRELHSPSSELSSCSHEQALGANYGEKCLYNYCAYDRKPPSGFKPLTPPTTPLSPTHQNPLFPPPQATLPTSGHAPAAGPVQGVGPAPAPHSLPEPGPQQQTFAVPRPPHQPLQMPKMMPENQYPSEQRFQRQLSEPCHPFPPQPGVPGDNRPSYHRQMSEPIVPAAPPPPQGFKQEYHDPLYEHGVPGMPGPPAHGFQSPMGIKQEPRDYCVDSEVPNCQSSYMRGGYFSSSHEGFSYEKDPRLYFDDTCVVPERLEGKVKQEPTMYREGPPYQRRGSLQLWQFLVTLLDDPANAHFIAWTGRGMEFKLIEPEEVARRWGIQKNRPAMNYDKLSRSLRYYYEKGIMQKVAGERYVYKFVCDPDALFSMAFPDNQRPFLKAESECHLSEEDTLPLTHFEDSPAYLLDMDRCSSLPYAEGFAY
Sequence of HSF1 (Q00613 whole entry): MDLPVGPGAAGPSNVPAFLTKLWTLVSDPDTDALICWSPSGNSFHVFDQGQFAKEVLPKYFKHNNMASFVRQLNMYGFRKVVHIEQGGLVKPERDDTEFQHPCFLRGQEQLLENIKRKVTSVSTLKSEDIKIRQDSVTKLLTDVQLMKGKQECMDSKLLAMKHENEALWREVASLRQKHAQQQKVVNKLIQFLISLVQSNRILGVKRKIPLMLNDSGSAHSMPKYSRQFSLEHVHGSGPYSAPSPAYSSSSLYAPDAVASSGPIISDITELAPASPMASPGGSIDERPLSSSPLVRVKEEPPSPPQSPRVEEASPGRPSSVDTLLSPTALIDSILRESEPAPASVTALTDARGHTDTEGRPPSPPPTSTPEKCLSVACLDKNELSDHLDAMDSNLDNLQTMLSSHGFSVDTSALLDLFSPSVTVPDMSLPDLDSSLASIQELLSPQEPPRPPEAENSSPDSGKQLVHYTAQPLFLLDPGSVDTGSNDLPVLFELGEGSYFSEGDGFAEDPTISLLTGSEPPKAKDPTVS
Sequence of ETV1 (P50549 whole entry): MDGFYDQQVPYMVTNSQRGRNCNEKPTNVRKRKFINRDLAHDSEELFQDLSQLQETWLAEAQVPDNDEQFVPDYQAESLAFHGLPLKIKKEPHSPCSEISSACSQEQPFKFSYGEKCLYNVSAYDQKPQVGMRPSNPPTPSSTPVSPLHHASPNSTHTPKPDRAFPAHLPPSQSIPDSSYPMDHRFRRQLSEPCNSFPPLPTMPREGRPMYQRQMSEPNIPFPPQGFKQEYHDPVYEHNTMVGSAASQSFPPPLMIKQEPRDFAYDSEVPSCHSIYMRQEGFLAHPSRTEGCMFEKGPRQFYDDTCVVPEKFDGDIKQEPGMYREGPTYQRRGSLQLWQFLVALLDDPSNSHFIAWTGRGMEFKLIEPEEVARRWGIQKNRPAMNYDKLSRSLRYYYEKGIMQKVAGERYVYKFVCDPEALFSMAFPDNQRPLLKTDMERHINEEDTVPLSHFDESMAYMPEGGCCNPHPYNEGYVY
Sequence of ELF1 (P32519 whole entry): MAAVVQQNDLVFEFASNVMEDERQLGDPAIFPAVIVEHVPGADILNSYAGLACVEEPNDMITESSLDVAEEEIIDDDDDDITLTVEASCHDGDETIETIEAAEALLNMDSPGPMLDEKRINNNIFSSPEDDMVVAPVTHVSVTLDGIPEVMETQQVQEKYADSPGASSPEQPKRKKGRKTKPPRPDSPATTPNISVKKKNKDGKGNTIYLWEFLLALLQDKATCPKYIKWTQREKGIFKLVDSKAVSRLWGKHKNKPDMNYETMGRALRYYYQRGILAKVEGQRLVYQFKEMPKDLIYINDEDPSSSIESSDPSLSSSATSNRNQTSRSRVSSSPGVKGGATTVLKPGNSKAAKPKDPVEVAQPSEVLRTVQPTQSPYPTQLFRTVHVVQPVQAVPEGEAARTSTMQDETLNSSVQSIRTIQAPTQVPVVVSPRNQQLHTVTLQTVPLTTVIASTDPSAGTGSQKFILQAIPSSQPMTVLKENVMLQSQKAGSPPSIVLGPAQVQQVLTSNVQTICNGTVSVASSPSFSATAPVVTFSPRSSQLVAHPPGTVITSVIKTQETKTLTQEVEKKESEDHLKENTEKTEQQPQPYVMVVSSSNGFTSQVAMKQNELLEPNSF
Sequence of CRX (O43186 whole entry): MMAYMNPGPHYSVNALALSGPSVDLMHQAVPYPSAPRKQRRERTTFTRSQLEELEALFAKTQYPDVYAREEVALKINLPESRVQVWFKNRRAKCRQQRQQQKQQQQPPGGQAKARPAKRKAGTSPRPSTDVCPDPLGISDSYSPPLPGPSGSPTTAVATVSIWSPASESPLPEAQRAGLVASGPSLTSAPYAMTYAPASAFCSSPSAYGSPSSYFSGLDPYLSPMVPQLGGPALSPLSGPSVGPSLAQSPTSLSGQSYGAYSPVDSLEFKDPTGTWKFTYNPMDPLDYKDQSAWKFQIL

Consider TGGGCT, for which the binding signal in [1] is 1.38 fold enrichment (6-mer frequency, TF over GST control); in assay [2], 1.33 fold enrichment (6-mer frequency, TF over GST control); in [3] it was 1.48 fold enrichment (6-mer frequency, TF over GST control); in assay [4], 1.34 fold enrichment (6-mer frequency, TF over GST control); in [5] it was 1.48 fold enrichment (6-mer frequency, TF over GST control); in assay [6] it was 1.44 fold enrichment (6-mer frequency, TF over GST control). The binding signal in assay [7] is 1.43 fold enrichment (6-mer frequency, TF over GST control); in assay [8] it was 1.38 fold enrichment (6-mer frequency, TF over GST control); in assay [9], 1.49 fold enrichment (6-mer frequency, TF over GST control); in assay [10], 1.35 fold enrichment (6-mer frequency, TF over GST control); in assay [11], 1.4 fold enrichment (6-mer frequency, TF over GST control); in assay [12], 1.19 fold enrichment (6-mer frequency, TF over GST control). The binding signal was 1.28 fold enrichment (6-mer frequency, TF over GST control) in assay [13]; 1.36 fold enrichment (6-mer frequency, TF over GST control) in [14]; 1.29 fold enrichment (6-mer frequency, TF over GST control) in [15]; 1.26 fold enrichment (6-mer frequency, TF over GST control) in assay [16]; 1.4 fold enrichment (6-mer frequency, TF over GST control) in [17]; 1.3 fold enrichment (6-mer frequency, TF over GST control) in assay [18]. The binding signal in assay [19] was 1.42 fold enrichment (6-mer frequency, TF over GST control).
